For 40 compounds, growth results are on record in PubChem BioAssay (NCI).

The panel holds about 83,000 compounds, 20% with a hit somewhere; the sample as a whole holds those more often.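 48-hour exposure, single concentration, 96-well plates; percent growth endpoint where 0 means no net growth. Active: below 10.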 The source made the active and inactive calls.

In this assay the test system is SNB-19 CNS. In words: NCI-60 one-dose screen, 48 h (100 = growth as untreated, 0 = no growth, -100 = all killed). The note with it: 10 µM unless noted. On the procedure: Growth inhibition of the SNB-19 human tumor cell line is measured as a screen for anti-cancer activity. Cells are grown in 96 well plates and exposed to the test compound for 48 hours. Compounds are tested at a single concentration, which is 10^-5 M for most compounds. The reported endpoint is percent growth (GI% or GIPRCNT), where numbers from 0 - 100% represent growth inhibition, and numbers from -100% - 0 represent cell death. For example, a value of 40 represents 60% growth inhibition. A value of 0 means no net growth occurred over the course of the experiment. A value of -40 indicates 40% of cells at the beginning of the experiment died by the end of the experiment. A value of -100 means all cells are dead at the end of the experiment.
NCI-60 Human Tumor Cell Lines Screen was performed using the standard one-dose NCI protocol, which is described in more detail at https://dtp.cancer.gov/discovery_development/nci-60/default.htm.
Compounds with GIPRCNT values below 10 were considered active. Activity score was based on GIPRCNT using the following formula: […]
Score is 0 for GIPRCNT values of 100 or above, 50 for GIPRCNT values of 0, and 100 for GIPRCNT values of -100.
On to `c1ccc(-c2cc3n4c(-c5ccccc5)nn(-c5ccccc5)c4cnc-3n2)cc1`, for which the growth was 75.9% (inactive).
The same measure for `CN(C)S(=O)(=O)c1cccc(-c2nc3sc4c(c3c(=O)[nH]2)CCCC4)c1`: 53.5% (inactive); for `Cc1ccc(C2Oc3ccccc3C3CC(c4cccs4)=NN32)cc1` (stereo not given): 96% (inactive).
Next, `CCCOc1cc2ccccc2cc1C(=O)Nc1nc(NC)c2c(ccc3nccc32)[nH]1`: -78.8% (active); `Cc1c(/C=C/[N+](=O)[O-])ccc2c1[nH]c1ccccc12`: 100% (inactive); `COc1cccc(-c2nc(SCC(=O)Nc3ccc(C(=O)/C=C/c4ccc(OC)c(OC)c4)cc3)[nH]c(=O)c2C#N)c1`: 76.3% (inactive).
Next, `O=S(=O)(Nc1ccc(NS(=O)(=O)c2ccccc2)c(Cl)c1)c1ccccc1`: 112% (inactive); `N#Cc1cnn(-c2nc3c(Cl)cccc3s2)c1N`: 94.8% (inactive).
Regarding `COc1ccc(CN2c3ccccc3Oc3ccccc32)cc1O`, the growth was 34.9% (inactive).
The same measure for `CCOC(=O)c1cc(C(=O)c2ccc(O)c(O)c2)n2ccc(-c3ccn4c(C(=O)c5ccc(O)c(O)c5)cc(C(=O)OCC)c4c3)cc12`: 93.9% (inactive); for `O=C1c2cc3c(cc2-c2c1c1cc(F)c(F)cc1c(=O)n2CCCn1ccnc1)OCO3`: 15.7% (inactive); for `C=CC(=O)Nc1cccc(-c2nc(SC)nc(NCCN3CCOCC3)c2C#N)c1`: 88.5% (inactive).
The same measure for `O=C(Cn1cccc(Nc2ccccc2)c1=O)Nc1ccccc1`: 97.1% (inactive); for `CCOC(=O)c1sc2nc(-c3cccc(O)c3)nc(N3CCOCC3)c2c1C`: 69.2% (inactive).
As to `O=C(O)c1ccc(N=CC(=O)c2ccc(-c3ccccc3)cc2)cc1`, the growth was 101% (inactive).
The same measure for `COc1ccc(C(=O)c2sc3nc4c(c(-c5cccnc5)c3c2N)CCCC4)cc1OC`: 71% (inactive).
Next, `COC(=O)c1ccc(Cn2cnc3c(N)ncnc32)cc1`: 104% (inactive).
In the case of `COc1cc2c(cc1-c1c(C)noc1C)ncc1nc(-c3ccccn3)n([C@H](C)COC(F)F)c12`, the growth is 60.2% (inactive).
The same measure for `O=C(Cc1ccc(/C=C/C(=O)c2ncc[nH]2)cc1)Nc1ccccc1`: 22.6% (inactive); for `C=C1C(=O)O[C@H]2[C@H]1CC/C(COC(=O)NCc1ccc(OC)c(OC)c1)=C\CC[C@@]1(C)O[C@@H]21`: 87.2% (inactive); for `CC/C=C\C/C=C\C[C@H]1C/C=C2/C(=O)C=C[C@@H]2C/C=C\CCC(=O)O1`: 28% (inactive).
As to `COc1cc(/C=C/C(=O)c2cccnc2Nc2ccc(F)cc2)cc(OC)c1OC`, the growth is 61.6% (inactive).
Next, `NC(=O)c1cc(Cl)ccc1NC(=O)/C=C/c1ccccc1`: 26.7% (inactive); `Cn1cccc1-c1nc2c3c(ccc2[nH]1)C(=O)c1ccccc1C3=O`: 105% (inactive).
Next, `Cn1c(NCCc2ccc(O)c(O)c2)nc2c1c(=O)n(Cc1ccc(Cl)c(Cl)c1)c(=O)n2C`: 84.3% (inactive); `COc1cc(CNc2oc(-c3ccccc3)c(-c3ccccc3)c2C#N)cc(CN2CCN(C)CC2)c1O`: 83.3% (inactive).
Next, `c1ccc(-c2c(-c3ccccc3)[n+](Cc3ccc4ccccc4c3)c(-c3ccc(-c4nc5ccccc5s4)cc3)n2Cc2ccc3ccccc3c2)cc1`: -97.6% (active); `O=C(Cc1ccc(/C=C/C(=O)c2ncc[nH]2)cc1)Nc1ccc(F)cc1`: 14.2% (inactive); `N#CCCN=Nc1c(O)[nH]c2ccc([N+](=O)[O-])cc12`: 100% (inactive).
On to `CC1=CC(C)(C)Nc2ccc(Cc3ccc4c(c3)C(C)=CC(C)(C)N4)cc21`, for which the growth is 93.4% (inactive).
In the case of `COc1cc(-c2nc3cc(Cl)c(Cl)cc3[nH]2)ccc1OCC(=O)N=Nc1c(O)[nH]c2ccccc12`, the growth is 0.731% (active).
The same measure for `COc1ccc(-c2nn(-c3ccc(Cl)cc3)cc2-c2nc3ccccc3[nH]2)cc1`: 91.9% (inactive); for `COc1cccc(-c2nc3sccn3c2-c2ccnc(NCCNS(=O)(=O)c3ccccc3)c2)c1`: 51.6% (inactive).
Turning to `O=C(/C=C/c1ccc(C(F)(F)F)cc1)Nc1ccc(C=C2c3ccccc3C(=O)c3ccccc32)cc1`, the growth was 66.5% (inactive).
Next, `CSc1nc(NCCN2CCOCC2)c(C#N)c(-c2cccc([N+](=O)[O-])c2)n1`: 95.2% (inactive); `CCn1c(O)c(/C=N/NC(=O)C(C)c2ccc(CC(C)C)cc2)sc1=S` (stereo not given): 37.5% (inactive); `CC1=C/C(=C(\c2ccc(N(C)C)cc2)c2ccc([N+](C)(C)C)cc2)C=CC1=[N+](C)C`: 77% (inactive).
The same measure for `Cc1oc(-c2ccc(Cl)cc2Cl)cc1C(=O)Nc1nccs1`: 98.8% (inactive); for `C=CC(=O)Nc1cccc(-c2nc(SC)nc(Nc3cccc(OC)c3)c2C#N)c1`: 66.9% (inactive).
Next, `CN1CCN(c2nc(NCCCNc3ccnc4cc(Cl)ccc34)c3ccccc3n2)CC1`: 45.4% (inactive).
